KCNQ2 pot – potentiators of rat KCNQ2 potassium channel. hit rate 0.54% among 310,000. AID 2239. O88943. B-score at 10 µM. CHO-K1 KCNQ2, FluxOR thallium flux fluorescence; hits give high values;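 active = fluorescence ratio B-score at least 3 SD of library B-scores, with initial fluorescence B-score within 3 of them, cut at about 5.3 in these data; same plate scores as AID 2156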;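 note: B-score of peak minus minimum over baseline fluorescence ratio after K+ and Tl+ stimulus; positive B-score means potentiation of KCNQ2 with more thallium influx and brighter signal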
KCNQ2 inh – KCNQ2 (rat) channel inhibition; B-score at 10 µM; O88943; CHO-K1 KCNQ2, FluxOR thallium flux, 20 min; hits give low values; hit rate 1.1% among 310,000;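 active = fluorescence ratio B-score at most minus 3 library SDs, with starting brightness B-score within 2 library SDs, cut at about -5.5 in these data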
Kir21 confirm – confirmation of mouse Kir2.1 potassium channel inhibitors; shares compounds with KCNQ2 pot; Kir2.1-expressing cells, FluxOR thallium flux fluorescence; hits give low values; Tl flux remaining, % of negative control (hits give low values), % at 10 µM; hit rate 41% among 2,300;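 active = Primary-screen hit whose thallium flux fell at least 3 control SD below untreated wells in both duplicates, with normal baseline fluorescence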;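 note: 0% = blank wells without stimulus and 100% = stimulated no-compound controls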
HEK293 ctr – parental HEK293 activity in Kir2.1 inhibitor counter-screen. shares compounds with KCNQ2 pot. parental HEK293 cells, FluxOR thallium flux fluorescence; 0% = unstimulated blank wells. FluxOR signal as % of negative control (100 = no effect), % at 10 µM. hit rate 19% among 2,300. AID 2105;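 active = dye signal at least 3 control SD above or below untreated wells in both duplicates, raw fluorescence within 3, either direction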;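 note: percent is based on the flux ratio of peak minus minimum fluorescence over baseline F0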
CHO-K1 ctr – counter-screen for KCNQ2 potentiators: effect in parental CHO-K1 cells. shares compounds with KCNQ2 pot. FluxOR thallium flux fluorescence; zero = vehicle mean+3SD, 100% = vehicle-minus-blank window. hit rate 43% among 1,200. AID 2282. activity increase over 3SD of controls, % at 10 µM;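 active = signal rise of at least 3 SD above the untreated control mean, in both duplicate wells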;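 note: counter screen of KCNQ2 potentiator hits so any rise reflects channel-independent effects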
KCNQ1 sel pot – selectivity of KCNQ2 potentiators: effect on human KCNQ1. shares compounds with KCNQ2 pot. CHO KCNQ1 stable, FluxOR thallium flux fluorescence; beyond 3SD, as % of vehicle-control signal. activation over 3SD threshold, % at 10 µM. hit rate 28% among 1,200. AID 2283;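 active = fluorescence ratio rise of at least 3 SD of vehicle wells above their mean, in both replicate wells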;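 note: 0% = vehicle mean plus 3 SD and 100% = vehicle minus unstimulated blank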
KCNQ2 pot confirm – confirmation of rat KCNQ2 potassium channel potentiators; shares compounds with KCNQ2 pot; CHO-KCNQ2 cells, FluxOR thallium flux fluorescence; potentiation, less the hit threshold, % at 10 µM; hit rate 68% among 1,200;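 active = fluorescence ratio rising 3 SD or more over the vehicle control mean in both replicates, plus primary screen hit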;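 note: peak minus minimum thallium fluorescence divided by baseline after K/Tl stimulus; 0% = vehicle mean plus 3 SD and 100% = vehicle minus unstimulated blank difference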
Kir21 spec – tests whether KCNQ2 potentiators also affect mouse Kir2.1; shares compounds with KCNQ2 pot; HEK293 Kir2.1, FluxOR thallium flux fluorescence; activity over 3SD threshold, % at 10 µM; hit rate 2% among 1,200;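 active = fluorescence ratio rise of at least 3 SD above the vehicle-control mean, seen in both replicates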;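 note: 0% = vehicle mean plus 3 SD and 100% = vehicle minus no-stimulus blank window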
KCNQ2 W236L MoA – rat KCNQ2 W236L mutant potentiation by KCNQ2 potentiators. AID 2558. current increase over 3SD of negative controls (%), hits give high values, % at 25 µM. CHO KCNQ2-W236L, automated patch clamp current. shares compounds with KCNQ2 pot. hit rate 10% among 940;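 active = current increase at least 3 SD of the untreated controls above them in both duplicate recordings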
An asterisk follows results filed as active; i = inactive; · = no result shown. Only some compounds are listed: those with a hit (about 1.6% of all), similar ones and a draw of the others.

SMILES	KCNQ2 pot	KCNQ2 inh	Kir21 confirm	HEK293 ctr	others
COc1ccc(Cl)cc1NS(=O)(=O)c1ccc(OC)c(OC)c1	·	i	51.0%*	139.5%*
O=C(Cn1c(CO)nc2ccccc21)Nc1ccccc1Cl	0.1	i	i	i
CCOc1cc(N2CCOCC2)c(OCC)cc1NC(=O)Cc1ccc(OC)c(OC)c1	·	i	·	·
O=C(NCc1ccccn1)Nc1cccc(F)c1	·	i	·	·
Cc1cccc(C)c1NC(=O)C1CC2CCC1C2 (centres undefined)	6.19*	i	i	i	CHO-K1 ctr=2.9*;KCNQ1 sel pot=33.7*;KCNQ2 pot confirm=-2.9;Kir21 spec=-32.5;KCNQ2 W236L MoA=i
Cc1ccc(S(=O)(=O)NCC(=O)OCC(=O)c2ccc(Cl)s2)cc1	·	i	·	·
O=C(Nc1ccc(F)cc1)C1CC2CCC1C2 (centres undefined)	1.37	i	·	·
Cc1cc(C(=O)OCC(=O)Nc2ccc(F)cc2)c(C)o1	5.67*	i	i	i	CHO-K1 ctr=73.7*;KCNQ1 sel pot=-10.0;KCNQ2 pot confirm=-2.7;Kir21 spec=-34.4;KCNQ2 W236L MoA=i
Cc1ccc(S(=O)(=O)Nc2c(Cl)c(Cl)c(O)c3ccccc23)cc1	6.4*	i	i	i	CHO-K1 ctr=-9.1;KCNQ1 sel pot=67.8*;KCNQ2 pot confirm=-10.9;Kir21 spec=-45.2;KCNQ2 W236L MoA=i
NS(=O)(=O)c1ccc(CCNCc2ccccc2OCc2ccc(F)cc2)cc1	0.56	i	·	·
CCN1CCN(C(=O)C(C)Nc2cc(Cl)c(OC)cc2OC)CC1 (centres undefined)	·	i	·	·
Cc1cccc(Cl)c1NNC(=O)Nc1c([N+](=O)[O-])c(C)nn1C	·	i	·	·
COc1cccc2sc(Nc3nnc(-c4ccccc4Cl)o3)nc12	21.4*	i	i	379.0%*	CHO-K1 ctr=-4.9;KCNQ1 sel pot=-6.4;KCNQ2 pot confirm=38.1*;Kir21 spec=-21.4;KCNQ2 W236L MoA=i
COc1cccc2cc(C(=O)NC3CC4CCC3C4)oc12 (centres undefined)	·	i	·	·
CSC(=S)N/N=C(\C)c1ccccc1	8.71*	i	i	288.5%*	CHO-K1 ctr=-12.1;KCNQ1 sel pot=-12.2;KCNQ2 pot confirm=26.5*;Kir21 spec=-15.1;KCNQ2 W236L MoA=9.3%*
CCN(Cc1ccccc1)C(c1ccncc1)c1nnnn1C(C)(C)C (centres undefined)	·	i	·	·
CC(C)(C)c1ccc(NC(=O)NC2CCCc3ccccc32)cc1 (centres undefined)	·	i	·	·
N#CC(C(=O)NC1CC1)c1nc2ccccc2nc1N1CCCC1 (centres undefined)	·	i	·	·
CNC[C@H](CC1CCCCC1)NC[C@H](Cc1ccccc1)NCCC12CC3CC(CC(C3)C1)C2	1.3	i	i	i
O=C(c1ccco1)N1CCN(c2ncnc3c2cnn3-c2ccccc2)CC1	0.79	i	·	·
O=C(NCC(=O)N(CCN1CCOCC1)C(C(=O)NC1CCCC1)c1ccccc1)c1cccs1 (centres undefined)	·	i	·	·
CN1CCN(c2ccc(Nc3ccnc4cc(Cl)ccc34)cc2)CC1	·	i	58.5%*	i
CCc1ccc(O)c(N=Cc2cccc(C)c2O)c1	7.45*	i	i	i	CHO-K1 ctr=-18.6;KCNQ1 sel pot=-12.3;KCNQ2 pot confirm=17.4*;Kir21 spec=-20.1;KCNQ2 W236L MoA=i
CC(C)(C)c1ccc(/C=C2/SC(N3CCCC3)=NC2=O)cc1	6.94*	i	i	i	CHO-K1 ctr=4.3*;KCNQ1 sel pot=-8.6;KCNQ2 pot confirm=12.0*;Kir21 spec=-13.8;KCNQ2 W236L MoA=0.6%*
C=CCn1c(SCC(=O)NCCO)nc2sc(C)c(C)c2c1=O	·	i	·	·
SMILES	KCNQ2 pot	KCNQ2 inh	Kir21 confirm	HEK293 ctr	others
COc1cccc(-c2nc(NCC3CCCO3)c3ccccc3n2)c1O (centres undefined)	·	i	·	·
CSc1ccc(NC(=O)NCCCN2CCC(Cc3ccccc3)CC2)cc1	·	i	63.5%*	i
COc1ccc(N(C(=O)CNC(=O)c2cccs2)C(C(=O)NCC2CCCO2)c2ccccc2)cc1OC (centres undefined)	·	i	·	·
CC(=O)NC(CC(=O)N(C)C1CCCCC1)c1ccccc1 (centres undefined)	·	i	·	·
COc1ccc(C(=O)CCc2ccccc2)c(O)c1	·	i	·	·
Cc1ccc(C2C(C#N)=C(N)OC3=C2C(=O)CCC3)s1 (centres undefined)	6.48*	i	i	i	CHO-K1 ctr=-4.3;KCNQ1 sel pot=3.7*;KCNQ2 pot confirm=1.5*;Kir21 spec=-49.3;KCNQ2 W236L MoA=i

Screening data: PubChem BioAssay, Johns Hopkins Ion Channel Center
